# Screening results (PubChem BioAssay)
# Most compounds without a hit are left out; they make up all but 12% or so of the library.
# AMA1 RON2 block = inhibitors of Plasmodium falciparum AMA1-RON2 interaction. AlphaScreen AMA1-biotinylated RON2 peptide binding. Potency, µM (series often up to 58.2 µM), for the others: at the highest dose activity change, negative = inhibition, most hits filed as inhibitors. 360,000 tested, 0.2% active;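 further: 0% = vehicle wells and -100% = peptide control; nearly all actives have a fitted effect of over 45% in size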
#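 AMA1 (3D7) with his tag at 25 nM final met compounds first, then biotinylated RON2 peptide at 25 nM; detection used donor plus acceptor beads, 10 µg/mL apiece, read by AlphaScreen after 30 min at room temperature.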
# NS1 inh = inhibitors of influenza NS1 protein function; AID 2326; 270,000 tested, 0.4% active; Potency, µM (series often up to 46.1 µM), for the others: top-dose activity, positive = more growth; calls by dose curve; further: actives are rising curves; nearly all actives have a fitted effect of over 50% in size
#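 Compounds were scored for reversing the slow growth caused by influenza A NS1 in S. cerevisiae, measured by optical density at 600 nm. Assay medium contained 2% galactose at pH 6.0; NS1-free yeast of the same strain were the positive control.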
# Pf growth 48h = P. falciparum growth inhibition at 48 hours (one generation) | P. falciparum luciferase growth in erythrocytes, 48 h | AID 504832 | 310,000 tested, 5.9% active | Potency, µM (top dose mostly 28.7 µM), for inactives: top-dose activity change, negative = inhibition, hits mostly inhibitors; further: on the % scale 0 is the no-effect control and ±100 the full control effect
#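 Erythrocytes infected with P. falciparum carrying an integrated firefly luciferase reporter (2% hematocrit, 0.1% parasitemia final) were exposed to compounds in RPMI 1640 with 0.5% Albumax at 37 C, 5% CO2. Growth inhibition was scored as reduced luminescence.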
# SARS PLpro yeast = inhibitors of SARS-CoV papain-like protease in yeast | 330,000 tested, 0.19% active | S. cerevisiae expressing SARS-CoV PLpro, growth rescue | Potency, µM (doses to about 32.9 µM), for the others: at the top dose activity, positive = growth rescue, actives largely listed as activators; calls by dose curve; further: 0% is about no effect; nearly all actives have a fitted effect of over 55% in size
# Pf growth 96h = P. falciparum growth inhibition at 96 hour, primary screen for plastid delayed-death inhibitors | P. falciparum luciferase reporter growth, 96 h | 320,000 tested, 6.9% active | Potency, µM (doses to about 28.7 µM), inactives show top-dose activity change, negative = inhibition, hits mostly inhibitors; further: on the % scale 0 is the no-effect control and ±100 the full control effect
#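 Parasite growth measured via integrated firefly luciferase reporter in P. falciparum. Infected erythrocytes at 2% hematocrit, 0.05% parasitemia final were treated 96 hours at 37 C under 5% CO2, and luminescence was read.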
# HCV inhibitor = HCV inhibition; Huh7.5.1 HCVcc-Cre infection, luciferase reporter, 44 h; 340,000 tested, 3.4% active; Potency, µM (series often up to 41.8 µM), inactives show at the top dose activity change, negative = inhibition, usual class: inhibitors; further: on the % scale 0 is the no-effect control and ±100 the full control effect
#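 Infectious HCV cell culture screen: compound-treated cells (1,000/well, pre-plated 4 h) are infected with HCVcc-Cre at roughly 0.5 moi and grown 44 h. Infection is quantified by luciferase signal after 15 min substrate incubation at room temperature.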
# An asterisk follows results filed as active; ? = inconclusive; . = not tested or not shown; [ ] = another dose, or the depositor's remark. Unless noted, the call rests on the fitted dose curve; in most records, active means well fitted curve in the direction sought with a large enough effect; inconclusive means small, poorly fitted or top-dose-only effect, or another doubt; inactive means no such curve, though single readings can be large; an effect the other way counts as inactive or inconclusive. Potency means the concentration at half of the fitted maximal effect.
SMILES,AMA1 RON2 block,NS1 inh,Pf growth 48h,SARS PLpro yeast,Pf growth 96h,HCV inhibitor
O=C1CCCN1CCCNCCCn1cnc2c(OCc3ccccc3)ncnc21,13.0%,.,.,.,.,-2.8%[8.37 µM]
CCN(CC)CCNC(=O)c1ccccc1C(=O)c1ncc[nH]1,20.6%,4.5%,-14.0%,0.8%,1.65µM*,16.7%
CCOC(=O)CSc1nc2ccccc2c(=O)n1C1CCCC1,5.0%,-63.0%,?,-9.1%,57.3%,-4.6%
COc1cccc2c1cc1c(=O)n(CC(=O)NCCCN3CCCCC3)nc(C)n12,4.9%,10.0%,13.1%,-1.8%,?,-12.8%
CC1CCN(S(=O)(=O)c2ccc3c(c2)c(=O)c(C(=O)NCc2ccco2)cn3C)CC1,-6.2%,18.1%,?,9.7%,14.7µM*,-20.3%
Cc1nn(C)c(C(=O)Nc2ccc(S(=O)(=O)NC34CC5CC(CC(C5)C3)C4)cc2)c1Br,-12.1%,-11.6%,?,-14.4%,-91.5%,10µM*
Cc1nc2ccc(NC(=O)c3cc([N+](=O)[O-])cc([N+](=O)[O-])c3Cl)cc2s1,-3.0%,.,?,-106.4%,-23.2%,25.1µM*
CCOc1cccc(-c2c(C(=O)N/N=C/c3ccc(C)o3)nnn2-c2nonc2N)c1,78.8%,14.4%,-18.2%,-0.9%,?,-7.9%
OCCN1CCN(Cc2cccc(Oc3ccc(Cl)cc3)c2)CC1,-3.5%,-15.1%,?,-10.6%,-9.9%,11.2µM*
CCC(C)c1ccccc1NC(=O)COC(=O)c1ccc2c(c1)S(=O)(=O)c1ccccc1C2=O (stereo unspecified),4.6%,3.9%,7.2%,-27.8%,23.2%,33.9%
CCOC(=O)C1=NN(C(C)=O)C2C(=O)N(CC)C(=O)C12 (stereo unspecified),-2.5%,2.9%,2.0%,-2.0%,9.0%,10.8%
Cn1cccc1-c1nc2ccccc2[nH]1,?,-3.1%,138.1%,-1.5%,186.5%,11.1%
Cc1ccc(N(C(=O)Cn2nnc(-c3ccc(C)o3)n2)C(C(=O)NC2CCCC2)c2ccncc2)cc1 (stereo unspecified),-3.7%,0.5%,0.0%,0.1%,10.4µM*,19.3%
COc1ccc(-n2c(C)cc(C(=O)CCl)c2C)cc1,-17.5%,3.2%,-12.2%,-8.2%,?,?
CC(C)CN1CCC(=O)N(CCO)CC1,-3.7%,-2.4%,60.5%,1.0%,48.1%,23.4%
Cc1cnc(NC(=O)c2nn(C)cc2[N+](=O)[O-])s1,-6.8%,0.5%,49.4%,0.4%,36.0%,?
O=C(CN1CCOCC1)NN=Cc1ccc([N+](=O)[O-])o1,1.9%,.,.,.,.,.
COc1cc2c(C#CCCO)c(-c3ccsc3)oc(=O)c2cc1OC,-7.9%,.,.,4.5%,.,10µM*
CCOC(=O)c1c(C)n(OCc2ccccc2)c2ccc3c(no[n+]3[O-])c12,-4.2%,-35.4%,-8.0%,1.9%,.,7.08µM*
Cc1ccc(/C=C2\CCCC3=C2NC(=S)NC3c2ccc(C)cc2)cc1 (stereo unspecified),6.3%,?,-8.3%,11.4%,?,-27.2%
FC(F)Sc1ccc(NC(=S)NCC2CCCCC2)cc1,57.0%,-235.2%,.,-31.7%,-104.9%,31.6µM*
COC(=O)CC1C(=O)NCCN1C(=O)c1cc([N+](=O)[O-])ccc1Cl (stereo unspecified),-14.9%,-1.2%,29.0%,-0.5%,-6.7%,?
CCC(C)NC(=O)c1c(N)n(/N=C/c2cccnc2)c2nc3ccccc3nc12 (stereo unspecified),23.0%,-4.1%,?,-6.9%,?,14.1µM*
CCN1C[C@@H]2[C@@H]3C(=O)N(Cc4ccccc4)C(=O)[C@@H]3[C@](CC)(C(=O)OC)N2C1=NC,1.4%,.,.,3.6%,.,13.8%
CCOCCCN1C(=O)CN(C2CCCCCC2)C(=O)C1c1ccc(OC)cc1 (stereo unspecified),-8.5%,-1.0%,?,-1.0%,0.828µM*,0.7%
